# The full ranking holds about 68,000 sequences; the median of “fluorescence intensity (a.u.)” is about 9,100, and the highest 2% start at about 16,000. Only a selection was taken, and the highest values are over-represented in it overall.
# Target: OsWRKY34 (Oryza sativa, UniProt Q0JBA9 1-250)
# Assay: protein-binding microarray (RPBM); PBS, 2% BSA, 51.3 ng/ul salmon testes DNA, 50 uM zinc acetate, 200 nM TF, 25 C, 1 h; high values mean tight binding
# Details: protein: recombinant; tags: N-terminal polyhistidine and DsRed monomer fusion (pET32a); label: CyDye5-dUTP incorporated in the synthesized complementary strand; 3' TTTTT single-stranded linker to array surface; dsDNA, one strand shown
# How it was run: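 Transcription factors were made in E. coli BL21-CodonPlus as N-terminal fusions to a polyhistidine tag and DsRed, then purified on Ni–NTA. After primer extension with Cy5-dUTP and blocking with 2% BSA, a custom Agilent array was exposed for 1 h at 25 °C to 200 nM protein in PBS, 2% BSA, salmon testes DNA and 50 µM zinc acetate. Washed arrays were scanned on an Axon 4000B, and the binding signal is per-feature fluorescence intensity in arbitrary units.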
# Sequence of OsWRKY34 (Q0JBA9 entry or part of it): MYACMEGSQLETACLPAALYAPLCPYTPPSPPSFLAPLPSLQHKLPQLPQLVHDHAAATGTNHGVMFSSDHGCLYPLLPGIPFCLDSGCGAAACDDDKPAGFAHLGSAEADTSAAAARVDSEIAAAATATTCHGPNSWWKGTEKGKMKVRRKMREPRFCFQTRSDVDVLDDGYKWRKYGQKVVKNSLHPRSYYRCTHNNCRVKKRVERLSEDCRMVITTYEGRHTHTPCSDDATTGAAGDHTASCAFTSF
row,Sequence,binding signal
1,TCCACGTTGACCACATCGCGTCACACCGTCCACGACTTTTCGGAGTCACCTAGTGCAG,12700 fluorescence intensity (a.u.)
2,CAATGGCTTACGACGAGACGACTCACCTTTGAATTCCACGCGGAGTCACCTAGTGCAG,9460 fluorescence intensity (a.u.)
3,TGATTGTGTTTGTAGACTTGGTTGGTATTGTTGAACGGATCGGAGTCACCTAGTGCAG,11800 fluorescence intensity (a.u.)
4,AGGTGGTGGTGGAGGTGGAGGTGGCGGTGGAGGTGGAGGGCGGAGTCACCTAGTGCAG,38600 fluorescence intensity (a.u.)
5,TCATTTGTCATCCATAAGTTTATATTTTGTACTTTTAGTTCGGAGTCACCTAGTGCAG,8550 fluorescence intensity (a.u.)
6,TAGTTTTCTCAGGTGTTTGGGAATTGGTTGGTGAAGATGACGGAGTCACCTAGTGCAG,9450 fluorescence intensity (a.u.)
7,AGATGACGCCATTGACTTTTTCTCACATGTTTGACCATTCCGGAGTCACCTAGTGCAG,15800 fluorescence intensity (a.u.)
8,AAGGTTGTCTTGTTTGATTAGCTATTTTCTTTGCCTGGTTCGGAGTCACCTAGTGCAG,11400 fluorescence intensity (a.u.)
9,ATTCCGTTAGCATTTGTCCTGCCATGGCCTATTCTGCCAGCGGAGTCACCTAGTGCAG,10400 fluorescence intensity (a.u.)
10,ACCACCCTACCTAGCTTAGAATATTTACCATGCATTCTCTCGGAGTCACCTAGTGCAG,11100 fluorescence intensity (a.u.)
11,GCAGACAACTCCGTCGCTGTTACTTCCTCTATGCCAAAACCGGAGTCACCTAGTGCAG,9350 fluorescence intensity (a.u.)
12,GCTGCTCGGATTTGATTGATTGATTGATTGGCGGGTGGTCCGGAGTCACCTAGTGCAG,8590 fluorescence intensity (a.u.)
13,CTCTCGTGGTGTGGTGTGGACAAGAAAGGAAGGAAAGATGCGGAGTCACCTAGTGCAG,8700 fluorescence intensity (a.u.)
14,CTCTCTCTCTCCTCGCGTGACTCGCGCGTGCCCTCGCCGCCGGAGTCACCTAGTGCAG,8130 fluorescence intensity (a.u.)
15,AATAGATGACATTGTTGACTTATTCTTACATGTTTGCCCACGGAGTCACCTAGTGCAG,9350 fluorescence intensity (a.u.)
16,AGTTTTAAGGAGGGAGTTGATGGTGGGATTGGTCATGGGACGGAGTCACCTAGTGCAG,8620 fluorescence intensity (a.u.)
17,ACTGTAGCCCATTTTTGATATGGCCAAGGCCCACATAGCACGGAGTCACCTAGTGCAG,8260 fluorescence intensity (a.u.)
18,TGTACATGTGTTTGATTTTGCTTGTGGTTGCCGTGGATTTCGGAGTCACCTAGTGCAG,11500 fluorescence intensity (a.u.)
19,GGCCCACCGTCGCACTCGCGCCTTCCGCTGCTCCGTTGCCCGGAGTCACCTAGTGCAG,8880 fluorescence intensity (a.u.)
20,TGTCTAGCTGCTCCGACCAGTCAACCGTTGAACGTTGACTCGGAGTCACCTAGTGCAG,14700 fluorescence intensity (a.u.)
21,TGGATGTCGCCGTCGGCGGGGTGGTGGGATTTGGAACTGGCGGAGTCACCTAGTGCAG,12500 fluorescence intensity (a.u.)
22,GTTCCTGATATGTTTTTTTGTTGGTTGCAGGATGGCAAGACGGAGTCACCTAGTGCAG,8880 fluorescence intensity (a.u.)
23,TCTGCTTTTATTCATCGGTTTCATTAATTGTTTCTGTTACCGGAGTCACCTAGTGCAG,17200 fluorescence intensity (a.u.)

row,Sequence,binding signal
1,CGCGCCATCTCCATGTCATCGTCGTCGTCTGTGTCCCCTTCGGAGTCACCTAGTGCAG,10700 fluorescence intensity (a.u.)
2,TCCACAACTGATTTTATTCCGACTTGTTTTTTTTTCTTTTCGGAGTCACCTAGTGCAG,10800 fluorescence intensity (a.u.)
3,TCTCTTTTCACCCACCGCACCCATCCAACTTCTCTTCTCTCGGAGTCACCTAGTGCAG,17900 fluorescence intensity (a.u.)
4,AACCTCCAACCTTTTAATTTCTCACGCGACCATGCACGACCGGAGTCACCTAGTGCAG,8820 fluorescence intensity (a.u.)
5,GGAATTTCTCAGCTCACACGAGTCACGGACCCACCACCACCGGAGTCACCTAGTGCAG,8960 fluorescence intensity (a.u.)
6,TATTCTTTCTCACGTAACGATTTTTTTTCATCATTAAGTTCGGAGTCACCTAGTGCAG,8230 fluorescence intensity (a.u.)
7,AACGTGGAAGTGGATTGGGTGGTGGGTGGGGATCCACCTACGGAGTCACCTAGTGCAG,22100 fluorescence intensity (a.u.)
8,GGAGGGTGGGGTAGGAGAGGATGCGGCGGGCGCCATGGCTCGGAGTCACCTAGTGCAG,8590 fluorescence intensity (a.u.)
9,CTAAATATTTGACGCCGTTGACTTTTTAAAACATGTTTGACGGAGTCACCTAGTGCAG,30500 fluorescence intensity (a.u.)
10,TACCGGTTAAAACGCCCAAGTCAGTGGCTCTCGTCCTCCTCGGAGTCACCTAGTGCAG,8860 fluorescence intensity (a.u.)
11,CGCGCCCACCAGTCCACTCACGCGGTCACTCTCCTCCAGTCGGAGTCACCTAGTGCAG,8140 fluorescence intensity (a.u.)
12,CTCTCTCTGCCATATCCTGTGCTTTTCTTGTATTCCATCCCGGAGTCACCTAGTGCAG,11400 fluorescence intensity (a.u.)
13,CCTACACACGAAACCTCCGCGCCTCATCCGGGCTTCGCGACGGAGTCACCTAGTGCAG,10600 fluorescence intensity (a.u.)
14,CTCCCTCCCACTCCCCTTTTCGTAATTCCTTCCGCGCTTTCGGAGTCACCTAGTGCAG,8150 fluorescence intensity (a.u.)
15,CTCCTCAGCTAGTTGCTTGTCCCACACCACATCTTTCTTTCGGAGTCACCTAGTGCAG,12900 fluorescence intensity (a.u.)
16,TCTTAGTATCCTTGGTTGTTGGATTTTTAGTTTGCTTTATCGGAGTCACCTAGTGCAG,9350 fluorescence intensity (a.u.)
17,TATATACTCCCTCCATATTTTAATGTATGACGCCGTTGACCGGAGTCACCTAGTGCAG,9880 fluorescence intensity (a.u.)
18,GGTATAGTTTTATACTGTTTATATCCAACGTTTGACCGTTCGGAGTCACCTAGTGCAG,10200 fluorescence intensity (a.u.)
19,TCGTTCTTGGCTGGGTTTGGTTTGGTTTGGTTTGGTCTCGCGGAGTCACCTAGTGCAG,45500 fluorescence intensity (a.u.)
20,ACCACGTCCCTTTCCATTTTCCCTTGTTTTTTTTCCTCCTCGGAGTCACCTAGTGCAG,11200 fluorescence intensity (a.u.)
21,GGCCGGCGACGCTGAACGGGGTGGGGTAGTCTGCTATTTACGGAGTCACCTAGTGCAG,18000 fluorescence intensity (a.u.)
22,AGTCCCAAGTCACAACTGACAACAAGGCAACTACTACTACCGGAGTCACCTAGTGCAG,8360 fluorescence intensity (a.u.)
23,GCGTCGCCTGCCGCCTCCGCTTCCGCTCCACTCCGCTTCGCGGAGTCACCTAGTGCAG,12000 fluorescence intensity (a.u.)

# Source: article PMC7819943, “Rice protein-binding microarrays: a tool to detect cis-acting elements near promoter regions in rice”
